# Structures can show the parent of a compound that is named as a salt. ± gives the standard deviation of the averaged measurements.
# How the values were obtained:
# Assay in all cases: growth (OD600 after 10 h); higher = more growth (less inhibition)
# [1] = test system: E. coli TESEC Alr+ wild-type control; conditions: compound 0.1 mM; raw OD600 reference: median of DMSO wells 0.241, cell-free background 0.041
# Description: (§1)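 TESEC Mtb Alr E. coli, or the Alr+ wild-type control, in 384-well plates with Prestwick library compounds at 0.1 mM and 1% DMSO, across arabinose induction levels of 1E3 to 1E7 nM. Growth is read as OD600 after 10 h at 37 °C in triplicate biological replicates.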
# E. coli TESEC Mtb Alr [2] = conditions: compound 0.1 mM
# Description: as §1
# E. coli TESEC Mtb Asd = conditions: compound 0.1 mM
# Description: (§2)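 TESEC E. coli strains in which the native enzyme is deleted and replaced by arabinose-inducible Mtb Asd, DapB, CysH or TrpD, each grown in its selective medium. Strains were screened against the Prestwick library at 0.1 mM and 1% DMSO in 384-well format at low and high arabinose induction. Growth is read as OD600 after 10 h in triplicate.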
# E. coli TESEC Mtb DapB = conditions: compound 0.1 mM
# Description: as §2
# [3] = test system: E. coli TESEC Alr+ wild-type control; conditions: compound 0.1 mM; raw OD600 reference: median of DMSO wells 0.49, cell-free background 0.052
# Description: (§3)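 TESEC Mtb Alr E. coli (ΔaraC ΔtolC ΔentC Δalr ΔdadX, arabinose-inducible Mtb Alr) or the Alr+ wild-type control strain, grown in defined M9-fructose medium without D-alanine in 96-well plates with Prestwick library compounds at 0.1 mM and 1% DMSO. Low Alr induction is 0.1 µM arabinose and high induction is 10 mM arabinose.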
# E. coli TESEC Mtb Alr [4] = conditions: compound 0.1 mM; remark: listed apart in the source
# Description: as §3
# [5] = arabinose 1000 nM, raw OD600 reference: median of DMSO wells 0.294, cell-free background 0.041
# [6] = arabinose 10000 nM, raw OD600 reference: median of DMSO wells 0.264, cell-free background 0.041
# [7] = arabinose 100000 nM, raw OD600 reference: median of DMSO wells 0.201, cell-free background 0.041
# [8] = arabinose 1000000 nM, raw OD600 reference: median of DMSO wells 0.193, cell-free background 0.041
# [9] = arabinose 10000000 nM, raw OD600 reference: median of DMSO wells 0.146, cell-free background 0.041
# [10] = arabinose induction (level): High, raw OD600 reference: median of DMSO wells 0.331, cell-free background 0.041
# [11] = arabinose induction (level): Low, raw OD600 reference: median of DMSO wells 0.417, cell-free background 0.041
# [12] = arabinose induction (level): High, raw OD600 reference: median of DMSO wells […], cell-free background 0.041
# [13] = arabinose induction (level): Low, raw OD600 reference: median of DMSO wells 0.227, cell-free background 0.041
# [14] = arabinose 100 nM, raw OD600 reference: median of DMSO wells 0.413, cell-free background 0.052
# [15] = arabinose 10000000 nM, raw OD600 reference: median of DMSO wells […], cell-free background 0.052
SMILES,growth [1],growth (E. coli TESEC Mtb Alr [2]; [5]),growth (E. coli TESEC Mtb Alr [2]; [6]),growth (E. coli TESEC Mtb Alr [2]; [7]),growth (E. coli TESEC Mtb Alr [2]; [8]),growth (E. coli TESEC Mtb Alr [2]; [9]),growth (E. coli TESEC Mtb Asd; [10]),growth (E. coli TESEC Mtb Asd; [11]),growth (E. coli TESEC Mtb DapB; [12]),growth (E. coli TESEC Mtb DapB; [13]),growth [3],growth (E. coli TESEC Mtb Alr [4]; [14]),growth (E. coli TESEC Mtb Alr [4]; [15])
CCN1C(=O)NC(c2ccccc2)C1=O (stereo not drawn) [Ethotoin],0.244 ± 0.0096,0.304 ± 0.008,0.254 ± 0.0063,0.191 ± 0.009,0.187 ± 0.006,0.142 ± 0.0016,0.434 ± 0.031,0.446 ± 0.014,0.217 ± 0.01,0.243 ± 0.051,0.448 ± 0.012,0.4121 ± 0.0041,0.353 ± 0.017
CO[C@@]1(NC(=O)Cc2cccs2)C(=O)N2C(C(=O)O)=C(COC(N)=O)CS[C@@H]21 [Cefoxitin sodium salt],0.0397 ± 0.00092,0.0385 ± 0.0017,0.0398 ± 0.0004,0.0383 ± 0.0013,0.03983 ± 0.00029,0.0389 ± 0.00036,0.0597 ± 0.0059,0.0593 ± 0.014,0.0512 ± 0.0019,0.0492 ± 0.0059,0.0458 ± 0.00061,0.0456 ± 0.00026,0.052 ± 0.0013
Cc1onc(-c2c(Cl)cccc2Cl)c1C(=O)N[C@@H]1C(=O)N2[C@@H]1SC(C)(C)[C@@H]2C(=O)O [Dicloxacillin sodium salt hydrate],0.222 ± 0.0048,0.226 ± 0.11,0.261 ± 0.0043,0.196 ± 0.02,0.185 ± 0.007,0.149 ± 0.0044,0.251 ± 0.056,0.311 ± 0.09,0.188 ± 0.028,0.226 ± 0.018,0.516 ± 0.11,0.403 ± 0.0099,0.351 ± 0.017
CN(C)CCOC(c1ccccc1)c1ccccc1.Cn1c(=O)c2[nH]c(Cl)nc2n(C)c1=O [Dimenhydrinate],0.213 ± 0.0024,0.255 ± 0.012,0.226 ± 0.0081,0.174 ± 0.011,0.134 ± 0.01,0.133 ± 0.0031,0.261 ± 0.044,0.342 ± 0.12,0.174 ± 0.0038,0.197 ± 0.014,0.53 ± 0.059,0.402 ± 0.008,0.319 ± 0.0044
CN(C)CCN(Cc1cccs1)c1ccccn1 [Methapyrilene hydrochloride],0.216 ± 0.0071,0.281 ± 0.012,0.252 ± 0.007,0.224 ± 0.024,0.165 ± 0.0065,0.143 ± 0.0051,0.257 ± 0.024,0.41 ± 0.059,0.175 ± 0.0071,0.193 ± 0.0062,0.644 ± 0.021,0.402 ± 0.011,0.332 ± 0.011
CN(C)CC/C=C1\c2ccccc2CSc2ccccc21 [Dosulepin hydrochloride],0.168 ± 0.0019,0.208 ± 0.0074,0.309 ± 0.019,0.211 ± 0.0092,0.146 ± 0.0095,0.163 ± 0.0079,0.14 ± 0.0062,0.263 ± 0.0048,0.168 ± 0.015,0.202 ± 0.0032,0.425 ± 0.028,0.413 ± 0.013,0.308 ± 0.0073
COC(=O)[C@H](c1ccccc1Cl)N1CCc2sccc2C1 [Clopidogrel],0.0938 ± 0.0032,0.0873 ± 0.0047,0.0411 ± 0.0013,0.0991 ± 0.004,0.0439 ± 0.00078,0.0663 ± 0.00069,0.158 ± 0.014,0.128 ± 0.0029,0.153 ± 0.015,0.159 ± 0.012,0.3176 ± 0.0024,0.38 ± 0.016,0.0754 ± 0.014
NS(=O)(=O)c1cc2c(cc1Cl)N=C(CSCc1ccccc1)NS2(=O)=O [Benzthiazide],0.241 ± 0.008,0.292 ± 0.023,0.254 ± 0.0055,0.171 ± 0.017,0.169 ± 0.0062,0.132 ± 0.0022,0.286 ± 0.026,0.487 ± 0.025,0.194 ± 0.016,0.21 ± 0.012,0.606 ± 0.051,0.405 ± 0.0095,0.3136 ± 0.0011
N[C@@H]1CCCCN(c2c(F)cc3c(=O)c(C(=O)O)cn(C4CC4)c3c2Cl)C1 [Besifloxacin hydrochloride],0.04153 ± 0.00035,0.0427 ± 0.002,0.0401 ± 0.00026,0.0447 ± 0.0037,0.0402 ± 0.00095,0.0414 ± 0.0011,0.0501 ± 0.0019,0.0463 ± 0.00069,0.0491 ± 0.0014,0.0491 ± 0.001,0.0537 ± 0.00057,0.05447 ± 0.00045,0.053 ± 0.0011
COCCCOc1ccnc(C[S+]([O-])c2nc3ccccc3[nH]2)c1C (stereo not drawn) [Rabeprazole Sodium salt],0.186 ± 0.0019,0.213 ± 0.023,0.262 ± 0.011,0.135 ± 0.0037,0.0782 ± 0.0026,0.1339 ± 0.0007,0.423 ± 0.028,0.371 ± 0.01,0.176 ± 0.021,0.207 ± 0.0085,0.375 ± 0.0068,0.357 ± 0.011,0.152 ± 0.035
CC[C@@H](CO)NCCN[C@@H](CC)CO [Ethambutol dihydrochloride],0.25 ± 0.0032,0.291 ± 0.023,0.255 ± 0.0099,0.216 ± 0.021,0.18 ± 0.0035,0.147 ± 0.0024,0.353 ± 0.067,0.39 ± 0.091,0.19 ± 0.0055,0.2 ± 0.022,0.476 ± 0.06,0.411 ± 0.0072,0.366 ± 0.015
Cc1nnc(SCC2=C(C(=O)O)N3C(=O)[C@@H](NC(=O)Cn4cnnn4)[C@H]3SC2)s1 [Cefazolin sodium salt],0.286 ± 0.013,0.3162 ± 0.0031,0.24 ± 0.0064,0.229 ± 0.0084,0.183 ± 0.0062,0.145 ± 0.0033,0.313 ± 0.07,0.428 ± 0.0098,0.192 ± 0.0067,0.237 ± 0.019,0.562 ± 0.098,0.328 ± 0.015,0.363 ± 0.0051
CC(=O)Oc1ccccc1C(=O)Nc1ncc([N+](=O)[O-])s1 [Nitazoxanide],0.0514 ± 0.01,0.0462 ± 0.0042,0.0417 ± 0.00046,0.0425 ± 0.0013,0.0434 ± 0.0042,0.0448 ± 0.0011,0.0632 ± 0.0045,0.05953 ± 0.00059,0.0545 ± 0.0006,0.0559 ± 0.0026,0.0524 ± 0.0014,0.157 ± 0.039,0.0545 ± 0.0013
CN(C)CCC[C@@]1(c2ccc(F)cc2)OCc2cc(C#N)ccc21 [Escitalopram oxalate],0.201 ± 0.0062,0.281 ± 0.014,0.251 ± 0.015,0.199 ± 0.0081,0.157 ± 0.0041,0.143 ± 0.007,0.297 ± 0.14,0.398 ± 0.064,0.179 ± 0.012,0.202 ± 0.014,0.435 ± 0.007,0.412 ± 0.011,0.352 ± 0.0066
C=C1C[C@H]2[C@@H]3C=C(C)C4=CC(=O)CC[C@]4(C)[C@H]3CC[C@]2(C)[C@@]1(OC(C)=O)C(C)=O [Melengestrol acetate],0.20603 ± 0.00015,0.281 ± 0.013,0.295 ± 0.011,0.166 ± 0.0027,0.176 ± 0.0085,0.148 ± 0.0027,0.213 ± 0.071,0.343 ± 0.11,0.187 ± 0.0082,0.211 ± 0.036,0.205 ± 0.053,0.3558 ± 0.0033,0.142 ± 0.053
CCCCC1C(=O)N(c2ccccc2)N(c2ccccc2)C1=O [Phenylbutazone],0.17293 ± 0.00015,0.224 ± 0.0029,0.234 ± 0.023,0.124 ± 0.0055,0.0869 ± 0.0014,0.132 ± 0.0036,0.145 ± 0.0034,0.261 ± 0.083,0.141 ± 0.0096,0.152 ± 0.006,0.576 ± 0.075,0.399 ± 0.0095,0.283 ± 0.034

# From the supplement of paper PMC9262897, “Low-cost anti-mycobacterial drug discovery using engineered E. coli” (Nature Communications, 2022)
